# PubChem BioAssay (Tox21)
# “And” between values parts separate entries of the source, which are not always exact repeats. Equal values may be shown once. Results filed as inconclusive are left out. Where a call stands in place of a potency, no number is given. Some structures have more than one record in an assay (separate samples or runs), and their calls can disagree. The source made the active and inactive calls. Unless noted, calls come from the whole dose curve; as a rule, active = well fitted curve in the direction sought with a large enough effect in the repeat runs; inconclusive = weak or mixed curves; inactive = no such curve, though single readings can be large; an effect the other way counts as inactive or inconclusive.
# Legend:
# [1] = qHTS assay to identify small molecule agonists of the estrogen receptor alpha (ER-alpha) signaling pathway in the presence of an antagonist - cell viability counter screen (AID 1259386);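 note: series mostly up to about 92 µM; cells exposed to compounds for 22 h at 37 °C before the viability read; nearly all actives have a fitted effect of over 30% in size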
# Procedure, shortened: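 VM7Luc4E2, stripped-serum pre-culture 5 d; 24hr plating; +ICI-182,780 10.0nM final; cpds 15 conc, 22hr, 37C/5% CO2; CellTiter-Fluor added at 21hr, fluorescence 1hr later.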
# [2] = biological target: Progesterone receptor (Homo sapiens) (UniProt P06401); assay: qHTS assay to identify small molecule agonists of the progesterone receptor (PR) signaling pathway (AID 1346784; calls by dose curve; note: nearly all actives have a fitted effect of over 30% in size; note: potency is the fitted concentration of half-maximal effect)
# Chain of Progesterone receptor (Homo sapiens) (P06401 whole entry, looked up): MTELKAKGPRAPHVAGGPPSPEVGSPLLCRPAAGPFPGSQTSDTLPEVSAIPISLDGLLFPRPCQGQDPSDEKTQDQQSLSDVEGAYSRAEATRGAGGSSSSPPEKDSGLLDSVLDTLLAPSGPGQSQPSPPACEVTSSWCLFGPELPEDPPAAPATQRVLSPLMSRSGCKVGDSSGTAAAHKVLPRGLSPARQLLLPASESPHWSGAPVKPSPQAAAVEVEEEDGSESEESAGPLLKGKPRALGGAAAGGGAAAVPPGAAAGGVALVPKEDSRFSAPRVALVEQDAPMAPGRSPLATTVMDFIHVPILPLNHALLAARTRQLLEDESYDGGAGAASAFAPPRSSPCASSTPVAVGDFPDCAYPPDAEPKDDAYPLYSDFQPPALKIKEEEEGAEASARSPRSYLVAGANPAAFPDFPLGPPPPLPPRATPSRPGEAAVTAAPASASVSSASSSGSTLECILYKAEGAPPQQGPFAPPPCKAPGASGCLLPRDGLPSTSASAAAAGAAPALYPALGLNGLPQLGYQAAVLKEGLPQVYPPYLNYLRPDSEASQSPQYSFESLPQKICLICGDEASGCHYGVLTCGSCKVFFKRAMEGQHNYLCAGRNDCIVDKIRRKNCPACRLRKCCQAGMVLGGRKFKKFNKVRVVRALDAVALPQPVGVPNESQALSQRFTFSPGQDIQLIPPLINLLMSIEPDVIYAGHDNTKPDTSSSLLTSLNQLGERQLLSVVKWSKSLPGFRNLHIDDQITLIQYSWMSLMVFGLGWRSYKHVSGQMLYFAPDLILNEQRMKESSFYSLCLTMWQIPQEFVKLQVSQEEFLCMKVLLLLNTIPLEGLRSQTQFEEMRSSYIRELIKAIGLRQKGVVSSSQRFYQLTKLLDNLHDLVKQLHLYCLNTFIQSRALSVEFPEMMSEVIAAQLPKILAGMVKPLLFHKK
# Procedure, shortened: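 Beta-lactamase reporter read-out: after 16 hr compound treatment at 37C and a further 2 hr at room temperature with LiveBLAzer B/G FRET substrate, fluorescence was measured in PR-UAS-bla HEK 293T cells grown in 2% charcoal-stripped serum.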
# [3] = biological target: Progesterone receptor (Homo sapiens) (UniProt P06401); assay: qHTS assay to identify small molecule antagonists of the progesterone receptor (PR) signaling pathway (AID 1346795; active = well fitted inhibition curve with a large enough effect in the signal ratio in the repeat runs, not every such curve was filed as active; the % refers to the signal ratio)
# Procedure, shortened: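 Read-out is fluorescence from the LiveBLAzer B/G FRET substrate, cleaved by a UAS-controlled beta-lactamase in PR-UAS-bla HEK293T cells after 16 hr exposure to compound plus 1 nM promegestone (final), followed by 2 hr at room temperature.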
# [4] = qHTS assay to identify small molecule antagonists of the progesterone receptor (PR) signaling pathway - cell viability counter screen (AID 1346798);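 note: HEK293T PR-UAS-bla cells stimulated with the agonist R5020; series mostly up to about 92 µM; nearly all actives have a fitted effect of over 50% in size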
# Procedure, shortened: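 HEK293T PR-UAS-bla, 2% charcoal-stripped FBS; 4 hr pre-plate; cpd + R5020, 16 h 37C; LiveBLAzer read first; then CellTiter-Glo 30 min RT, luminescence.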
# [5] = qHTS assay to identify small molecule agonists of the progesterone receptor (PR) signaling pathway - cell viability counter screen (AID 1346799; calls by dose curve; note: nearly all actives have a fitted effect of over 45% in size)
# Procedure, shortened: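 Luminescence from CellTiter-Glo, added after the beta-lactamase FRET read in the same wells, gave cytotoxicity in PR-UAS-bla HEK293T cells treated with compounds for 16 hr at 37C.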
# [6] = qHTS assay to identify small molecule agonists of the TGF-beta/Smad signaling pathway - cell viability counter screen (AID 1346829); note: top concentration of the series differs between compounds; nearly all actives have a fitted effect of over 45% in size
# Procedure, shortened: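 HEK 293T SBE-bla line, 5 hr compound exposure at 37 C, multiplexed CellTiter-Glo viability read by luminescence.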
# [7] = qHTS assay to identify small molecule agonists of the TGF-beta/Smad signaling pathway (AID 1346859; active = well fitted activation curve with a large enough effect in the signal ratio in the repeat runs, not every such curve was filed as active; the % refers to the signal ratio; note: series mostly up to about 77 µM)
# Procedure, shortened: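 SBE-bla HEK 293T, 4,000 cells/well, plated o/n; cpd in DMSO, 5 hr, 37 C/5% CO2; B/G FRET substrate 2 hr RT; ex 405, em 460/530 nm.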
# [8] = biological target: Thyrotropin-releasing hormone receptor (Homo sapiens) (UniProt P34981); assay: qHTS assay to identify small molecule antagonists of the thyrotropin-releasing hormone receptor (TRHR) signaling pathway (AID 1346877; active = well fitted inhibition curve with a large enough effect in the repeat runs, not every such curve was filed as active; note: series mostly up to about 51 µM)
# Chain of Thyrotropin-releasing hormone receptor (Homo sapiens) (P34981 whole entry, looked up): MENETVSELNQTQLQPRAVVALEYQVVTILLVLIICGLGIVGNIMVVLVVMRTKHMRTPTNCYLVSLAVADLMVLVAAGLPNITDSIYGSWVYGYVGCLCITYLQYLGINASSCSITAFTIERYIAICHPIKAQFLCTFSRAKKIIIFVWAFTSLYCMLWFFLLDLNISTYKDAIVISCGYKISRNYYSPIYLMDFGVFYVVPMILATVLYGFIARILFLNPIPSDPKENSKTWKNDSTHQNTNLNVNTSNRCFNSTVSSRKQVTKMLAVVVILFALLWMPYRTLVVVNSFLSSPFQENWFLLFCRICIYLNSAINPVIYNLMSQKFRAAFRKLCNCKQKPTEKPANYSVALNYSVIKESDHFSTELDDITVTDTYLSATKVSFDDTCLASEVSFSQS
# Procedure, shortened: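 Intracellular calcium fluorescence, read kinetically every second over 3 min, reports TRH-evoked signalling in HEK293 cells carrying TRHR. Test compounds were added 5 min ahead of a 1 nM TRH challenge.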
# [9] = biological target: Thyrotropin-releasing hormone receptor (Homo sapiens) (UniProt P34981); assay: qHTS assay to identify small molecule agonists of the thyrotropin-releasing hormone receptor (TRHR) signaling pathway (AID 1346891; calls by dose curve; note: series mostly up to about 58 µM)
# Procedure, shortened: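 Intracellular calcium rise, read as fluorescence every second for 3 min, served as the agonist signal in dye-loaded HEK293 cells expressing TRHR; each compound ran at 15 concentrations in triplicate.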
# [10] = Human pregnane X receptor (PXR) small molecule agonists, qHTS cell viability counter screen (AID 1346977); note: nearly all actives have a fitted effect of over 50% in size; note: potency is the fitted concentration of half-maximal effect
# Procedure, shortened: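 PXR-Luc HepG2, 2,000 cells/well, 5% charcoal-stripped FBS; 5hr settle; cpd 24hr, 37C/5% CO2; CellTiter-Fluor at 23hr, read 1hr later (fluorescence).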
# [11] = Caspase-3/7 induction in HepG2 cells by small molecules, qHTS assay (AID 1346978); note: nearly all actives have a fitted effect of over 15% in size
# Procedure, shortened: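 Caspase-3/7 induction was measured by Caspase-Glo 3/7 luminescence (30 min, room temperature) after a 17 hr compound exposure of wild-type HepG2 cells seeded at 2,000 per well and pre-incubated 5 hr.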
# [12] = Caspase-3/7 induction in CHO-K1 cells by small molecules, qHTS cell viability counter screen (AID 1346979); note: nearly all actives have a fitted effect of over 35% in size; note: potency is the fitted concentration of half-maximal effect
# Procedure, shortened: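 Cells (CHO-K1, wild type) are plated at 1,500 per well and incubated 5hr. Test compounds in DMSO are then pinned in, followed by 16hr at 37C and 5% CO2. Viability is read by CellTiter-Fluor fluorescence after 1hr.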
# [13] = Caspase-3/7 induction in CHO-K1 cells by small molecules, qHTS assay (AID 1346980); note: nearly all actives have a fitted effect of over 15% in size
# Procedure, shortened: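 Luminescent Caspase-Glo 3/7 read (30min, room temperature) quantified apoptosis induction. Cells were wild-type CHO-K1, treated with compound for 17hr at 37 C and 5% CO2.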
# [14] = Caspase-3/7 induction in HepG2 cells by small molecules, qHTS cell viability counter screen (AID 1346981); note: series mostly up to about 92 µM; nearly all actives have a fitted effect of over 30% in size
# Procedure, shortened: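 HepG2, WT, 2,000 cells/well; 5 hr pre-incubation 37 C/5% CO2; compound pin-transferred from DMSO; 16 hr exposure; CellTiter-Fluor, 1 hr; fluorescence read.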
# [15] = biological target: Nuclear receptor subfamily 1 group I member 2 (Homo sapiens) (UniProt O75469); assay: Human pregnane X receptor (PXR) small molecule agonists, qHTS assay (AID 1346982); note: nearly all actives have a fitted effect of over 35% in size; note: potency is the fitted concentration of half-maximal effect
# Chain of Nuclear receptor subfamily 1 group I member 2 (Homo sapiens) (O75469 whole entry, looked up): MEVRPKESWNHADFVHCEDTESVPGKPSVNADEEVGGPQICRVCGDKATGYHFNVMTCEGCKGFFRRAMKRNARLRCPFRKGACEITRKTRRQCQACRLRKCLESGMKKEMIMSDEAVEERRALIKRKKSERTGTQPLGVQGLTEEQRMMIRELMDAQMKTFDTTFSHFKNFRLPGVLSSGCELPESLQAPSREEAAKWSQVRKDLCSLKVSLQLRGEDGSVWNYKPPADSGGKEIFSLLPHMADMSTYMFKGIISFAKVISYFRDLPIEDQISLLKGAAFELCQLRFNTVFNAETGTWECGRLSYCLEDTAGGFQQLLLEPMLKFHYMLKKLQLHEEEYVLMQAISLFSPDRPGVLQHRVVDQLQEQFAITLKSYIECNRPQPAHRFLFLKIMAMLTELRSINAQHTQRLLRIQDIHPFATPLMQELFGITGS
# Procedure, shortened: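 Luciferase signal from ONE-Glo (30 min, room temperature) measured activation of hPXR-driven CYP3A4 reporter expression in PXR-Luc HepG2 cells treated with compounds for 24 hr at 37 C.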
# [16] = biological target: Cytochrome P450 2D6 (Homo sapiens) (UniProt P10635); assay: Cytochrome P450 Family 2 Subfamily D Member 6 (CYP2D6) small molecule antagonists: luciferase reporter qHTS assay (AID 1671196); note: nearly all actives have a fitted effect of over 50% in size; note: potency is the fitted concentration of half-maximal effect
# Chain of Cytochrome P450 2D6 (Homo sapiens) (P10635 whole entry, looked up): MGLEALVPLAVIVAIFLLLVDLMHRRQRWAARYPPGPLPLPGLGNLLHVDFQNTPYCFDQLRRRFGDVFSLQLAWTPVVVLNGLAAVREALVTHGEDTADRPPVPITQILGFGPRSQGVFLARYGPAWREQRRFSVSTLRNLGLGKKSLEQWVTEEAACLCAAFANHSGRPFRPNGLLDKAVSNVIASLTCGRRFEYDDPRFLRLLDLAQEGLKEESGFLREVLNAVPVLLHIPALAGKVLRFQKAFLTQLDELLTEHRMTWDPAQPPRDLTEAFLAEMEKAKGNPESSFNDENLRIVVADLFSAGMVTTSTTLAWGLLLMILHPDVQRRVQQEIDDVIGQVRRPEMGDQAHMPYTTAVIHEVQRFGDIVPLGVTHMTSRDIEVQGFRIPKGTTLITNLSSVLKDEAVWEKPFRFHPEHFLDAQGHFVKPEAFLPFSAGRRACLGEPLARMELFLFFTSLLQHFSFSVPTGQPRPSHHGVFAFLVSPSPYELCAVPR
# Procedure, shortened: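 Read-out is luminescence from luciferin formed by CYP2D6 turnover of a proluciferin substrate, recorded as relative luminescence units. Reactions ran 1 h at room temperature after NADPH regeneration solution was added.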
# [17] = biological target: Cytochrome P450 2C19 (Homo sapiens) (UniProt P33261); assay: Cytochrome P450 Family 2 Subfamily C Member 19 (CYP2C19) small molecule antagonists: luciferase reporter qHTS assay (AID 1671197); note: nearly all actives have a fitted effect of over 65% in size; note: potency is the fitted concentration of half-maximal effect
# Chain of Cytochrome P450 2C19 (Homo sapiens) (P33261 whole entry, looked up): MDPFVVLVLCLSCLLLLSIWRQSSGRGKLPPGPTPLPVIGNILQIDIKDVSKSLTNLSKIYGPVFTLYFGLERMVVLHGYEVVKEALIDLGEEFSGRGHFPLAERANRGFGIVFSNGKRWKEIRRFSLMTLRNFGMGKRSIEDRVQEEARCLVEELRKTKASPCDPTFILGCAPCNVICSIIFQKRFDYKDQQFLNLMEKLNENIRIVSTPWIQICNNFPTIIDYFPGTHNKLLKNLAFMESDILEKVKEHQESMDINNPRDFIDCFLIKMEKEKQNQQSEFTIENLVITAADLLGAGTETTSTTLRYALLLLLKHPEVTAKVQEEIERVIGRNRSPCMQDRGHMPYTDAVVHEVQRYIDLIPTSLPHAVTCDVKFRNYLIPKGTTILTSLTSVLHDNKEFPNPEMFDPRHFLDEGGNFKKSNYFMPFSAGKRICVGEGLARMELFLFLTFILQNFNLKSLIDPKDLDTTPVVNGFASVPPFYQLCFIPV
# Procedure, shortened: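 First, compounds are pinned into enzyme-substrate mix and held 10 min at room temperature. Second, NADPH regeneration solution is added and plates incubate 1 h at 37C. Third, detection reagent is added and luminescence read after 20 min.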
# [18] = biological target: Cytochrome P450 2C9 (Homo sapiens) (UniProt P11712); assay: Cytochrome P450 Family 2 Subfamily C Member 9 (CYP2C9) small molecule antagonists: luciferase reporter qHTS assay (AID 1671198); note: nearly all actives have a fitted effect of over 50% in size; note: potency is the fitted concentration of half-maximal effect
# Chain of Cytochrome P450 2C9 (Homo sapiens) (P11712 whole entry, looked up): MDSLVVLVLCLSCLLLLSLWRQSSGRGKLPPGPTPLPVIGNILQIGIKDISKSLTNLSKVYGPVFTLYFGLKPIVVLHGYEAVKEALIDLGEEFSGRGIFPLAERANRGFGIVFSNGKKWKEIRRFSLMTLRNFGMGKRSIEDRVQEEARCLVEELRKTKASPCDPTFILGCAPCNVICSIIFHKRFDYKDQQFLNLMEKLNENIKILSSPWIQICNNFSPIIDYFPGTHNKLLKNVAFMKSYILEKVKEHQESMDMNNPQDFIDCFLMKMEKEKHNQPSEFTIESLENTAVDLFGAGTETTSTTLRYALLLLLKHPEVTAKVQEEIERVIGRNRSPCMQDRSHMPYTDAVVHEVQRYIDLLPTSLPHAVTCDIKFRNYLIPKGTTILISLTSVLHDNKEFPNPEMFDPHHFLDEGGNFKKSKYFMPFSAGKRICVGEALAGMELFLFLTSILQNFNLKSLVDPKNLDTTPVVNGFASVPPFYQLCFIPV
# Procedure, shortened: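 Enzyme-substrate mix preincubated with compound 10 min at room temperature; reaction started with NADPH regeneration solution, 1 h 37C. Luminescent luciferin product read after 20 min detection reagent.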
# [19] = biological target: Nuclear receptor subfamily 1 group I member 2 (Homo sapiens) (UniProt O75469); assay: Human pregnane X receptor (PXR) activation by small molecules, qHTS assay (AID 1346985); note: nearly all actives have a fitted effect of over 40% in size
# Procedure, shortened: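 DPX-2 cells (HepG2 co-transfected with a PXR response element and a CYP3A4-promoter luciferase construct) were seeded at 2,000 per well, rested 5 hr at 37C, then exposed to DMSO-dissolved compounds for 24 hr. Activation was read as luciferase luminescence.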
# [20] = qHTS assay to identify small molecule antagonists of the TGF-beta/Smad signaling pathway - cell viability counter screen (AID 1346824); note: nearly all actives have a fitted effect of over 50% in size
# Procedure, shortened: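 Cytotoxicity counter-screen run in the same wells as the beta-lactamase Smad reporter read: CellTiter-Glo luminescence after 30 min at room temperature. HEK 293T SBE-bla cells had 5 hr compound exposure at 37 C with TGF-beta1 (0.25 ng/mL stock).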
SMILES,Potency [1],Potency [2],outcome [3],Potency [4],Potency [5],Potency [6],outcome [7],outcome [8],outcome [9],Potency [10],Potency [11],Potency [12],outcome [13],Potency [14],Potency [15],Potency [16],Potency [17],Potency [18],Potency [19],outcome [20]
C1N2CN3CN1CN(C2)C3,inactive,inactive,inactive,inactive,inactive,inactive,inactive,inactive,inactive,inactive,inactive,inactive,inactive,inactive,inactive,inactive,inactive,inactive,–,–
Cc1ccccc1C(OCCN(C)C)c1ccccc1 (stereo not given),inactive,inactive,inactive,–,inactive,inactive,inactive,inactive,inactive,inactive,inactive,inactive,inactive,inactive,inactive and 9.69 µM (active),–,inactive,inactive,inactive,–
O=C(C1CCCCC1)N1CC(=O)N2CCc3ccccc3C2C1 (stereo not given),inactive,inactive,inactive,inactive,inactive,inactive,–,inactive,inactive,inactive,inactive,inactive,inactive,inactive,30.6 µM (active),inactive,7.95 µM (active) and 17.8 µM (active) and 9.77 µM (active),inactive,–,–
Cc1cn([C@H]2C[C@H](N=[N+]=[N-])[C@@H](CO)O2)c(=O)[nH]c1=O,inactive,inactive,inactive,inactive,inactive,inactive,inactive,–,–,70.8 µM (active) and inactive,inactive,15.8 µM (active) and inactive,inactive,inactive,inactive,inactive,41.1 µM (active) and 39.9 µM (active) and inactive,63.3 µM (active) and inactive,inactive,–
Cn1c(=O)c2[nH]cnc2n(C)c1=O,inactive,inactive,inactive,inactive,inactive,inactive,inactive,inactive,inactive,inactive,inactive,inactive,inactive,inactive,inactive,inactive,inactive,–,–,–
CC(=O)NS(=O)(=O)c1ccc(N)cc1,inactive,inactive,inactive,inactive,inactive,inactive,inactive,inactive,inactive,inactive,inactive,inactive,inactive,inactive,inactive,inactive,inactive,–,–,–
Nc1ccc(S(=O)(=O)c2ccc(N)cc2)cc1,inactive,inactive,inactive,inactive,inactive,inactive,inactive,inactive,inactive,inactive,inactive,inactive,inactive,inactive,inactive,inactive,–,inactive,–,–
Nc1ccn([C@H]2CC[C@@H](CO)O2)c(=O)n1,inactive,–,–,inactive,inactive,inactive,inactive,inactive,inactive,inactive,inactive,inactive,inactive,inactive,inactive,inactive,78.3 µM (active) and inactive,inactive,–,–
NC(=O)NC1NC(=O)NC1=O (stereo not given),inactive,inactive,inactive,inactive,inactive,inactive,inactive,inactive,inactive,inactive,inactive,inactive,inactive,inactive,–,35.2 µM (active) and inactive,inactive,inactive,–,–
Cc1noc(NS(=O)(=O)c2ccc(N)cc2)c1C,inactive,inactive,inactive,inactive,inactive,inactive,inactive,inactive,inactive,inactive,inactive,inactive,inactive,inactive,inactive,inactive,inactive,inactive,–,–
O=S(=O)(O)NC1CCCCC1,inactive,4.12 µM (active) and inactive,inactive,inactive,inactive,inactive,inactive,–,–,inactive,inactive,inactive,inactive,inactive,–,–,–,–,–,–
Oc1ccc(/C=C/c2cc(O)cc(O)c2)cc1,inactive,–,–,inactive,inactive,inactive,inactive,inactive,inactive,inactive,inactive,69.2 µM (active) and 61.1 µM (active),inactive,inactive,61.7 µM (active) and 30.6 µM (active) and 29.8 µM (active),–,–,–,–,inactive
CCCN(CCC)S(=O)(=O)c1ccc(C(=O)O)cc1,inactive,inactive,inactive,inactive,inactive,inactive,inactive,inactive,inactive,inactive,inactive,inactive,inactive,inactive,–,inactive,inactive,inactive,–,–
N=C(N)c1ccc(OCCCCCOc2ccc(C(=N)N)cc2)cc1,inactive,inactive,inactive,inactive,inactive,inactive,inactive,inactive,inactive,inactive,inactive,54.2 µM (active) and inactive,inactive,inactive,68.2 µM (active) and 32.8 µM (active) and inactive,–,inactive,–,–,–
